# The entries come from a sample that favours hits as a whole.
# Dicer inh – human Dicer pre-microRNA cleavage inhibition; AID 1347074; cat-ELCCA pre-miR-21 Dicer processing, chemiluminescence; stronger effect = higher value; z-score at 25 µM; Q9UPY3; actives 6% (n = 47,000); in the data active means z-score above about 3, passing the limit was not always enough;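 further: plate controls were vehicle for no effect and no enzyme for full effect; higher signal means more uncleaved substrate so more Dicer inhibition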
# Active calls of the source: *.
SMILES,Dicer inh
N#C/C(=N\Nc1ccc(F)cc1)C(=O)NCC1CCCO1 (configuration not stated),3.8*
COc1ccc(C(=O)N2CCSC2=S)cc1,0.68
OCC1c2ccccc2-c2ccccc21,-0.17
CCOC(=O)C(O)(c1ccc(N)c(C)c1)C(F)(F)F (configuration not stated),-0.46
COc1cccc(C=Nc2ccc(S(=O)(=O)/N=C(N)/N=C/c3cccc(OC)c3O)cc2)c1O,-0.79
COc1ccc(N2C(=O)C3C4c5ccccc5C(C(C)O)(c5ccccc54)C3C2=O)cc1 (configuration not stated),-0.27
N#Cc1nc(COc2ccccc2F)oc1N1CCCCC1,-4.1
COc1ccccc1C1Nc2ccccc2-c2nnc(SC)nc2O1 (configuration not stated),-0.54
Cc1ccc(C2Sc3ccccc3N=C3c4ccccc4OCC32)cc1 (configuration not stated),-2.9
CC(C)OC(=O)Cn1c(=O)oc2ccccc21,4*
Cc1ccc(-c2nc3sc(C)c(C)c3c(=O)o2)cc1,0.59
CC1=C(C(=O)OC(C)C)C(c2ccccc2F)C2=C(CC(c3cccs3)CC2=O)N1 (configuration not stated),0.56
CCOC(=O)C1=C(C)Nc2nc3ccccc3n2C1c1ccccc1Cl (configuration not stated),-0.77
O=C(O)c1cccc2cccc(S(=O)c3ccccc3CO)c12 (configuration not stated),-0.98
Cc1cc(-c2nc(-c3ccc(C(F)(F)F)cc3)no2)n(C)n1,0.63
Cc1nc(C)c(-c2csc(Nc3ccc(C(=O)O)c(O)c3)n2)s1,1.3
N#CCSc1nnc(NC(=O)c2ccccc2)s1,-0.37
Cc1onc(-c2c(Cl)cccc2Cl)c1NC(=O)OCCOc1ccc(Cl)cc1Cl,-0.91
Cn1c(=O)c2c(nc(SCc3cc4c(cc3Cl)OCO4)n2C)n(C)c1=O,0.59
S=C(NN=C1CCCCCC1)Nc1ccccc1,2.6
Cc1cc2c(cc1C)NC(=O)c1ccccc1C(c1ccccc1)=N2,3.1*
CNc1ccc(Cl)cc1C(=O)Nc1nnc(C)s1,-0.08
Cc1nc2c(cnn2-c2ccccc2)c(=O)n1/N=C/c1ccccc1,-0.04
COC(OC)c1cc(=O)[nH]c(SCC(=O)c2ccc(C)cc2)n1,-1.7
CCSCCOC(=O)C1=C(C)NC2=C(C(=O)CC(c3cccs3)C2)C1c1ccc2c(c1)OCO2 (configuration not stated),0.75
SMILES,Dicer inh
Cn1c(CSc2ccnc3cc(Cl)ccc23)nnc1SCC(=O)c1ccc(Cl)s1,0.85
CCOC(=O)Nc1ccccc1C(=O)OC,5.4*
COC(=O)c1cnc(N2CCCN(C(=O)Nc3ccc(OCc4ccccc4)cc3)CC2)nc1C(F)(F)F,-4.3
O=C1c2cccc3cccc(c23)C(=O)N1NCCO,2.2
COc1ccc(-c2csc(Nc3ccc(C)cn3)n2)cc1OC,1.1
CCOc1ccccc1Oc1coc2cc(OCC(=O)OC(C)(C)C)ccc2c1=O,1.1
Clc1ccc(Oc2nc(-c3ccccc3)ns2)cc1,0.56
Oc1ccccc1C1=NN2C(C1)c1ccccc1OC2c1ccncc1 (configuration not stated),1.9
CSc1cc(C(C)(C)C)nn1C(=O)c1ccc(Cl)cc1,-0.46
CC(=O)C(C)(C)OC(=O)N1CCOCC1,-0.55
CCOC(=O)C(OC(=O)Nc1ccccc1)C(OC(=O)Nc1ccccc1)C(=O)OCC (configuration not stated),1.9
O=C(CSC1=NCCS1)NC1Cc2ccccc2C1,0.6
N#C/C(=C\c1ccc(-c2cc(C(F)(F)F)cc(C(F)(F)F)c2)o1)C(=O)NCCc1c[nH]c2ccccc12,-0.31
CCOC(=O)c1c(C)noc1-c1ccco1,7.7*
O=C(NCc1ccccc1)c1ncc(C(F)(F)F)cc1Cl,-0.21
COc1ccccc1-c1coc2c(CN(C)C3CCCCC3)c(O)ccc2c1=O,1.9
O=C1NC(c2ccc(Cl)cc2)Nc2ccccc21 (configuration not stated),-0.49
CC(=O)OCC(COC(C)=O)NC(=O)OCC1c2ccccc2-c2ccccc21,-0.98
Cc1ccccc1C1Nc2ccccc2NC2=C1C(=O)CC(c1ccccc1)C2 (configuration not stated),0.97
Cc1cccc(NC(c2ccc3c(c2)OCO3)c2ccc3cccnc3c2O)n1 (configuration not stated),2.3
CNC(=O)Cc1c(Cl)sc2ccccc12,-1.9
O=C(Nc1nc2c(s1)CCCC2)C(=O)c1c(-c2ccccc2)cc2ccccn12,-0.48
C=CCN1C(=O)C(O)(CC(=O)c2cccc(OC)c2)c2cc(Br)ccc21 (configuration not stated),0.08
CCOc1cc(C2NC(=O)c3sc(=S)n(-c4ccccc4)c3N2)ccc1OC(C)=O (configuration not stated),1.7
CN(C)/C=C1\CCCc2ccccc2C1=O,3.4*
SMILES,Dicer inh
CCOC(=O)c1cnc(Nc2ccc(OC)cc2OC)nc1C(F)(F)F,0.16
CN(C)S(=O)(=O)c1ccc(C(=O)Nc2nnc(-c3ccc(Br)cc3)s2)cc1,3.2*
CCOC(=O)c1ccc2nc3c(nc2c1)C(O)=C3O,8.5
CCOC(=O)c1ccc([N+](=O)[O-])c(C)c1,-2.5
CC(C)(C)OC(=O)N[C@@H](Cc1ccccc1)C(=O)OCc1ccc(CC(=O)O)cc1,0.83
O=C(O)c1cc([N+](=O)[O-])ccc1NCc1ccco1,-0.82
CC(C)c1ccc(C2CC(=O)Oc3c2c(=O)n(C)c2ccccc32)cc1 (configuration not stated),0.25
COc1cccc(C2C(C(=O)OCc3ccccc3)=C(C)NC3=C2C(=O)CC(C)(C)C3)c1OC (configuration not stated),-0.01
CCOCCOC(=O)C1=C(C)NC2=C(C(=O)CCC2)C1c1ccc(C)cc1 (configuration not stated),0.1
Cc1nc(Nc2nc3ccccc3c(=O)[nH]2)nc2c(C)cccc12,4*
CCOC(=O)c1snc2c(=O)[nH]cnc12,2.2
Cn1c(=O)c2c(nc(Sc3ccccc3)n2Cc2ccc(Cl)cc2Cl)n(C)c1=O,1.3
O=C1OC2(CCCC2)OC(=O)C1=Cc1ccoc1,3.5*
C/C(=N\OC(=O)c1ccc(Cl)cc1)c1ccn(S(=O)(=O)c2ccc(Cl)cc2)c1,11*
CSc1nnc2c(n1)OC(c1ccccc1OCC(=O)O)Nc1ccccc1-2 (configuration not stated),4.5*
CCOC(=O)c1sc(N2C(=O)c3oc4ccccc4c(=O)c3C2c2ccccc2)nc1C (configuration not stated),0.31
CN(C)/C=C(\C#N)C(=O)Nc1ccc(F)c(F)c1F,-0.45
CCOC(=O)c1cnc2cc(C)[nH]n2c1=O,0.82
CC1(C)NC(=O)N(CC(O)COc2cccc(Cl)c2)C1=O (configuration not stated),3
c1cc(-c2nc3ccccc3o2)cc(-c2nc3ccccc3o2)c1,2.8
C=CC[n+]1ccccc1/C=C1\Sc2ccccc2N1CC,-0.97
O=C1CC(c2cccc(O)c2)Nc2ccc3ccccc3c21 (configuration not stated),1.1
COc1ccc(C(Nc2ccccn2)c2ccc3ccc(C)nc3c2O)cc1 (configuration not stated),-1.7
N#Cc1c(-c2ccc(Cl)cc2)[nH]c(SCc2ccccc2)nc1=S,3.5*
COc1ccccc1OCCN1CCN(C)CC1,4.8*
SMILES,Dicer inh
Cc1cc(C)c(S(=O)(=O)Nc2nc3ccccc3s2)c(C)c1,-3.9
N=C(N)SCc1cccc(CSC(=N)N)c1F,-3.4
CCCOc1ccc(C2Nc3ccc4ncccc4c3C3=C2C(=O)CCC3)cc1 (configuration not stated),0.05
O=C(CSc1nnc2c(n1)[nH]c1ccccc12)Nc1nc2ccccc2s1,5.4*
Cc1cc(C)n(-c2ccc(Sc3ccccn3)nn2)n1,-0.2
Cc1cc2n(n1)C(c1cccs1)Nc1c(C)cccc1-2 (configuration not stated),1.4
O=C1C2C3CC4C5C3C1C5C1(OCCO1)C42 (configuration not stated),-0.69
CC(C)(C)NC(=O)c1cc2nc3c(c(C(F)(F)F)n2n1)CCc1ccccc1-3,3.6*
Cc1cc(NS(=O)(=O)c2ccc(Nc3nc(-c4c(C)nc5ccccn45)cs3)cc2)no1,3.5*

# Assay outcomes (PubChem BioAssay)
